We go through 16 molecules from PubChem BioAssay AID2284422 (EPA ToxCast).

Calls of active or inactive are those of the source. How the source made its calls: active means hit-call score of the fitted dose curve at least 0.9, where 1 is the maximum; inactive means score below 0.9.

This assay in a line: CCTE_Deisenroth_DEVTOX-GLR_Meso_CellCount: Viability Assessment in CCTE's DevTox GLR-Meso Assay, Deisenroth Lab. On the procedure: CCTE_Deisenroth_DEVTOX-GLR_Meso assay is a cell-based, multiplex-readout assay that uses RUES2-GLR, a human pluripotent cell line, with measurements taken at 48 hours after chemical dosing in a 384-well microplateCCTE_Deisenroth_DEVTOX-GLR_Meso_CellCount is 1 of 4 assay components calculated from the CCTE_Deisenroth_DEVTOX-GLR_Meso assay and it measures cell count. Using fluorescent nuclei staining, gain-of-signal activity can be used to understand changes in cell viability with fluorescent microscopy. It is designed to make measurements of nuclei counts as a surrogate for cell number, as detected with optical fluorescence microscopy by Perkin Elmer Harmony nuclei detection algorithm. To generalize the intended target to other relatable targets, this assay component is annotated to the cell cycle intended target family, where the subfamily is cytotoxicity.Data from the assay component CCTE_Deisenroth_DEVTOX-GLR_Meso_CellCount was analyzed as 1 assay endpoint. The endpoint the percent change in cell count relative to the 0.2% DMSO control in the CCTE_Deisenroth_DEVTOX-GLR_Meso assay. Furthermore, this assay endpoint can be referred to as a primary readout, because this assay has produced multiple assay endpoints where this one serves as a measure of cytotoxicity.
All assay protocols are aligned to the DevTox GLR-Endo assay workflow. Cells are seeded into 384-well microplates for 24 hours prior to initiating differentiation in defined media for a total duration of 48 hours. A total of two chemical exposures are administered in 24-hour intervals during the 48-hour differentiation period. At the assay termination point, cells are fixed and stained with a fluorescent dye demarcating the nucleus. High-content imaging is used to acquire brightfield and fluorescent channel images across 5 fields per well. Cell identification and mean biomarker fluorescence intensities are calculated with image analysis software to determine the total cell counts for viability assessment and the biomarker expression frequency for each lineage-dependent assay. A typical experimental design tests a 10-point concentration series (1 nM - 200 uM) for 28 compounds in single technical replicate. Assay plate controls include non-differentiated pluripotent cells (baseline control), lineage-specific differentiated cells (differentiation control), and DMSO solvent exposed differentiated cells (solvent control). Experiments typically comprise a minimum of four experimental replicates (n=4).
Turning to `O=C1NS(=O)(=O)c2ccccc21`, the outcome was inactive.
By AC50 is commonly meant the concentration at which the activity in the assay is half-maximal. Consider `CC/C(=C(/CC)c1ccc(O)cc1)c1ccc(O)cc1`, for which the AC50 is 2.86 µM (active).
In the case of `O=c1[nH]cc(F)c(=O)[nH]1`, the AC50 is 4.95 µM (active).
The same measure, in the same setting: the same measure for `CCN(CC)CCNC(=O)c1c(C)[nH]c(/C=C2\C(=O)Nc3ccc(F)cc32)c1C`: 1.18 µM (active).
As to `CC(=O)Nc1ccc(O)cc1`, the molecule was classed as inactive.
Take `CC(C)(c1ccc(O)cc1)c1ccc(O)cc1`: the AC50 is 33.5 µM (active).
For the molecule `CCCC(CCC)C(=O)O`, the outcome was inactive.
Turning to `CC1(C)S[C@@H]2[C@H](NC(=O)Cc3ccccc3)C(=O)N2[C@H]1C(=O)O`, the outcome was inactive.
For the molecule `Nc1cccc2c1C(=O)N(C1CCC(=O)NC1=O)C2=O` (stereo unspecified), the outcome was inactive.
For `CC1=C(/C=C/C(C)=C/C=C/C(C)=C\C(=O)O)C(C)(C)CCC1`, the AC50 was 18.6 µM (active).
On to `CS(=O)(=O)OCCCCOS(C)(=O)=O`, for which the AC50 was 57.8 µM (active).
As to `O=C1NC(=O)C(c2ccccc2)(c2ccccc2)N1`, the half-maximal activity concentration (AC50) is 100 µM (active).
For the molecule `Nc1nc2ncc(CNc3ccc(C(=O)N[C@@H](CCC(=O)O)C(=O)O)cc3)nc2c(=O)[nH]1`, the result was inactive.
Consider `O=C1CCC(N2C(=O)c3ccccc3C2=O)C(=O)N1` (stereo unspecified), for which the outcome was inactive.
As for `CN(Cc1cnc2nc(N)nc(N)c2n1)c1ccc(C(=O)N[C@@H](CCC(=O)O)C(=O)O)cc1`, the molecule was called inactive.
`CC1=C(/C=C/C(C)=C/C=C/C(C)=C/C(=O)O)C(C)(C)CCC1`: the half-maximal activity concentration (AC50) was 18.5 µM (active).
